Compound activity as filed in PubChem BioAssay.
ID4 SMM = binders of human ID4 protein. small molecule microarray, Flag-ID4 binding, fluorescence F/B. P47928. AID 624137. calls only. 31,000 compounds, 1.2% hits; call rule not given here;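 also: a binder raises fluorescence above local background on the spot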
Target sequence (P47928 whole entry, looked up): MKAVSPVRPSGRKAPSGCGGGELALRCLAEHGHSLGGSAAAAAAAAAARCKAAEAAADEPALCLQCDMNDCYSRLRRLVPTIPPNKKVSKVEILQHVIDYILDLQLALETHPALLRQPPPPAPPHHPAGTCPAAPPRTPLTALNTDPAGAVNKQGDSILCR
p53 PUMA act = restores mutant p53 pathway signaling in SW480 cells | activation, % at 9.98 µM | 28,000 compounds, 1.5% hits | SW480 PUMA-promoter luciferase, p53 mutant reactivation; in the data active = activation above about 52%; inconclusive = no clear call, values can overlap the other calls
A number is an active result. Most compounds without a hit are left out; they make up all but 2.1% or so of the library.

For COc1cccc(NC(=O)COc2ccccc2C(=O)O)c1 the results were ID4 SMM inactive and p53 PUMA act inactive.
CS(=O)(=O)N(CC(=O)Nc1cccc(Cl)c1Cl)c1ccc(F)c(Cl)c1 was read as ID4 SMM inactive and p53 PUMA act inactive.
For CCc1cccc(OCC(=O)Nc2ccccc2C(N)=O)c1 the results were ID4 SMM inactive and p53 PUMA act 130.
Screening Cc1ccc(-c2cc(C(=O)Nc3sc(C)c(-c4ccccc4)c3C(N)=O)c3ccccc3n2)o1 returned ID4 SMM inactive and p53 PUMA act 105.
CSc1cccc(NC(=O)CSc2nnc(-c3cccc(C)c3)o2)c1 was read as ID4 SMM inactive and p53 PUMA act 103.
C[C@@H]1CN([C@@H](C)CO)C(=O)c2cc(-c3ccc(C#N)cc3)cnc2O[C@@H]1CN(C)CC1CCOCC1 was read as ID4 SMM inactive and p53 PUMA act inactive.
For C/C=C/c1cnc2c(c1)C(=O)N([C@H](C)CO)C[C@@H](C)[C@@H](CN(C)C(=O)c1ccc3c(c1)OCO3)O2 the results were ID4 SMM inactive and p53 PUMA act inactive.
`COc1cc(-c2nnn(CC(=O)Nc3ccccc3C)n2)cc(OC)c1OC` gave ID4 SMM inactive and p53 PUMA act inactive.
Screening Cc1cccc(-c2nnc(SCC(=O)Nc3ccc(Br)cc3F)o2)c1 returned ID4 SMM inactive and p53 PUMA act 80.
Screening O=C1O[C@H](c2ccccc2)[C@H](c2ccccc2)N2[C@H]1[C@@H](C(=O)O)[C@]1(C(=O)Nc3ccc(C#CCCO)cc31)[C@H]2c1ccc(OCCO)cc1 returned ID4 SMM inactive.
For C[C@@H]1CN([C@@H](C)CO)C(=O)c2cccc(N(C)C)c2O[C@@H]1CN(C)CC1CC1 the results were ID4 SMM inactive and p53 PUMA act inactive.
`C=CCN1CCN(c2nc3ccccc3nc2C#N)CC1` gave ID4 SMM active and p53 PUMA act inactive.
`O=C(NCc1ccccn1)Nc1ccccc1Cl` gave ID4 SMM inactive and p53 PUMA act 143.
Screening COc1cccc(N2C(=O)C(CC(=O)Nc3ccc(F)cc3)N(C3CCCCC3)C2=O)c1 (stereo unspecified) returned ID4 SMM inactive and p53 PUMA act inactive.
`CC(=O)N(C)C[C@H]1Oc2cc(-c3ccccc3C)ccc2S(=O)(=O)N([C@@H](C)CO)C[C@@H]1C` gave p53 PUMA act inactive.
Fc1cccc(/C=N/N=C/c2cccc(F)c2)c1 was read as ID4 SMM inactive and p53 PUMA act 88.
Screening CCOc1ccc2nc(SCC(=O)Nc3ccc4c(c3)OCCO4)sc2c1 returned ID4 SMM inactive and p53 PUMA act inactive.
`CCCC#Cc1cnc2c(c1)C(=O)N([C@H](C)CO)C[C@@H](C)[C@@H](CN(C)C(=O)c1cccc(F)c1)O2` gave ID4 SMM inactive.
`COc1ccc(C2CC(=O)c3c(O)cc(O)cc3O2)cc1O` (stereo unspecified) gave ID4 SMM inactive and p53 PUMA act 63.
`Cc1ccc(NC(=O)CSc2n[nH]c(-c3ccccc3)n2)c(C)c1` gave ID4 SMM inactive and p53 PUMA act inactive.
For Cn1c(SCC(=O)Nc2c(F)cc(F)cc2Br)nnc1-c1ccco1 the results were ID4 SMM active and p53 PUMA act inactive.
`CN1CCN(C(=O)C2=C[C@@H](c3ccc4c(c3)OCO4)C[C@@H](OCCCCO)O2)CC1` gave ID4 SMM active.
`COC(=O)c1cccc(-n2c(CCC(=O)O)ccc2-c2ccc(C)cc2)c1` gave ID4 SMM inactive and p53 PUMA act inactive.
`CCOC(=O)c1c(CSc2nc(C)cc(C)n2)nc2c3ccccc3ccn12` gave ID4 SMM inactive and p53 PUMA act 90.
`CC(=O)c1ccc(NC(=O)Cn2cnc3c(sc4nc5c(cc43)COC(C)(C)C5)c2=O)cc1` gave ID4 SMM inactive and p53 PUMA act 73.
CCC(C)c1ccccc1OCC(=O)Nc1ccccc1C#N (stereo unspecified) was read as ID4 SMM inactive and p53 PUMA act inactive.
CCOC(=O)c1c(NC(=O)c2nc3ncccn3n2)sc2c1CCC(C)C2 (stereo unspecified) was read as ID4 SMM inactive and p53 PUMA act inactive.
`COc1ccc(CN(C)C[C@H]2Oc3c(NS(=O)(=O)c4cccs4)cccc3C(=O)N([C@H](C)CO)C[C@@H]2C)cc1` gave ID4 SMM inactive and p53 PUMA act inactive.
C/C=C/c1ccc([C@H]2[C@@H](CO)N(C(=O)NC3CCCCC3)[C@H]2C#N)cc1 was read as ID4 SMM inactive.
`O=C(COc1ccccc1)Nc1ccc2oc(-c3cccc(I)c3)nc2c1` gave ID4 SMM inactive and p53 PUMA act inactive.
COc1ccc(CNc2nc3nc(C)cc(=O)n3[nH]2)cc1OC was read as ID4 SMM inactive and p53 PUMA act inactive.
`CCc1ccc(OCC(=O)Nc2ccccc2C#N)cc1` gave ID4 SMM inactive and p53 PUMA act 64.
C=CCn1c(=S)[nH]c2sc3c(c2c1=O)CC(C)(C)OC3 was read as ID4 SMM inactive and p53 PUMA act inactive.
Screening CCc1cccc(OCC(=O)Nc2cccc(-c3nnc(-c4ccccc4)o3)c2)c1 returned ID4 SMM inactive and p53 PUMA act 98.
`COc1cccc(NC(=O)CC2C(=O)NC3CCCCC3N2C(=O)c2ccccc2)c1` (stereo unspecified) gave ID4 SMM active and p53 PUMA act inactive.
For O=C(NCc1cccnc1)c1cc2cc(Cl)ccc2oc1=O the results were ID4 SMM inactive and p53 PUMA act inactive.
Screening COC(=O)c1cccc(-n2c(CCC(=O)O)ccc2-c2cccs2)c1 returned ID4 SMM inactive and p53 PUMA act 63.
`O=C(CSc1nnc(-c2ccc(Br)cc2)o1)Nc1cccc(C(=O)O)c1` gave ID4 SMM inactive and p53 PUMA act inactive.
Cc1ccc(-c2nn(C)c(=O)c3ccccc23)cc1CNC(=O)CN1CCOCC1 was read as ID4 SMM inactive and p53 PUMA act inactive.
For COc1cccc(-c2cnc3c(c2)C(=O)N([C@H](C)CO)C[C@@H](C)[C@H](CN(C)Cc2cccnc2)O3)c1 the results were ID4 SMM active and p53 PUMA act inactive.
`CNC[C@H]1OCCCC[C@H](C)Oc2ccc(NS(=O)(=O)c3cccs3)cc2C(=O)N([C@@H](C)CO)C[C@@H]1C` gave ID4 SMM active and p53 PUMA act inactive.
CNC[C@H]1OCCCC[C@@H](C)Oc2ccc(NS(=O)(=O)c3cccs3)cc2C(=O)N([C@H](C)CO)C[C@H]1C was read as ID4 SMM inactive and p53 PUMA act inactive.
For COc1cccc(-c2cnc3c(c2)C(=O)N([C@@H](C)CO)C[C@@H](C)[C@@H](CN(C)Cc2cccnc2)O3)c1 the results were ID4 SMM inactive.
C[C@H]1CN([C@@H](C)CO)C(=O)Cc2cc(N(C)C)ccc2O[C@@H]1CN(C)C(=O)Nc1ccc(F)cc1 was read as ID4 SMM inactive.
`CC(C)c1ccc(OCC(=O)Nc2ccccc2C#N)c(Br)c1` gave ID4 SMM inactive and p53 PUMA act 130.
For COc1ccc(NC(=O)C2CCCCC2C(=O)O)cc1 (stereo unspecified) the results were ID4 SMM inactive and p53 PUMA act inactive.
O=C(C1=C[C@@H](c2ccc3c(c2)Cc2ccccc2-3)C[C@@H](OCCCCO)O1)N1CCN(Cc2ccc3c(c2)OCO3)CC1 was read as ID4 SMM inactive.
